Experimental data: PubChem BioAssay
The source made the active and inactive calls.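 How the source made its calls, unless noted: active means fluorescence slope after compound addition differing from the mean of all screened samples at 99.7% confidence, in either direction; inactive means the rest.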

Assays:
[1] = inhibitors of TNFa-induced NFkB p65 translocation, primary screen, imaging, HUVEC, MLSMR starter and 10KST1 sets (AID 438;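 active means inhibition above 20% together with a positive visual image hit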;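 further: compound added about 3h40 before a 20 min TNFalpha stimulation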;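 on inhibition: signal is the nuclear over cytoplasmic p65 intensity ratio per well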); settings: HUVEC TNFa-induced p65 nuclear translocation; cell count: measured here: nuclei count (cytotoxicity indicator), at 2.08 µM; inhibition: at 2 µM, stronger effect = higher value, 0% TNFa-plus-vehicle, 100% no-TNFa wells
[2] = reduction of polyQ htt aggregates in cells – imaging, exon1htt(103Q)mCFP cells, high-content imaging, primary screen (AID 483;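 active means visual image review flags a hit and inhibition of aggregation exceeds 20%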;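 further: compound exposure lasted 3 days before fixation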;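 on nuclei count: percent of the per-plate median nuclei count of sample wells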); settings: exon1htt(103Q)mCFP cell line, aggregate imaging, at 2 µM; inhibition of aggregation: stronger effect = higher value; nuclei count: measured here: cell count, toxicity
[3] = endothelial E-selectin expression blockers – imaging, HUVEC, immunofluorescence, MLSMR starter and 10KST1 sets, primary screen (AID 487;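 active means visually confirmed hit in the image check and inhibition above 20%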;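 on inhibition: signal is fraction of cell area covered by stained E-selectin grains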;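 on nuclei count: 100% = median nuclei count of all wells on the same plate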); settings: HUVEC TNFalpha-induced E-selectin immunofluorescence imaging, at 2 µM; inhibition: stronger effect = higher value; nuclei count: measured here: cell number, toxicity
[4] = molecular target: Voltage-gated potassium channel subunit beta-2 (Rattus norvegicus) (UniProt P62483); experiment: inhibitors of rat Kvbeta2 reductase activity – biochemical, NADPH fluorescence, primary screen (AID 622;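 active means fluorescence slope higher than the sample average by over 3 SD, cut at about -0.22 in these data, passing the limit was not always enough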;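 further: slope of raw intensity against log time taken from 70 to 1610 s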); settings: recombinant KvBeta, 4-cyanobenzaldehyde reduction, at 10 µM, stronger effect = higher value
[5] = molecular target: Voltage-gated potassium channel subunit beta-2 (Rattus norvegicus) (UniProt P62483); experiment: enhancers of rat Kvbeta2 NADPH turnover – biochemical, NADPH fluorescence, primary screen (AID 623;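 active means NADPH fluorescence slope more negative than the mean of all samples by about 3 SD, 99.7% confidence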;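 further: fluorescence intensity change per second fitted from 20 to 320 s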); settings: Recombinant KvBeta, NADPH fluorescence decrease slope, 10 min; at 10 µM; stronger effect = lower value
[6] = molecular target: Alpha-2C adrenergic receptor (Homo sapiens) (UniProt P18825); experiment: compounds altering alpha2C-coupled GIRK flux – cell-based, HEK293 alpha2C/GIRK1/2, thallium flux, primary screen (AID 624); settings: thallium flux BTC fluorescence, at 10 µM, actives lie on both sides;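 further: slope of fluorescence ratio to pre-addition baseline per second over 15 to 24 s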
[7] = blockers of RIG-like receptor reporter activation – cell-based, Sendai virus stimulus, luciferase, 10K MLSCN set, TLR/RLR signaling modifier project, primary screen (AID 602276;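 active means inhibition at or above 50% at 10 µM; inactive means inhibition below 50%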;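 further: firefly luciferase from ISG56 promoter only with Renilla not read in this screen; 0% = Sendai virus plus DMSO and 100% = medium plus DMSO without virus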); settings: HEK293 RL24 IRF3 luciferase reporter, at 10 µM, stronger effect = higher value
[8] = TLR3 IRF3 reporter activation blockers – cell-based, poly I:C stimulus, luciferase, 10K MLSCN set, primary screen (AID 602277;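 active means inhibition of the reporter signal at or above 50%; inactive means inhibition below 50%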); settings: HEK293-TLR3 RL24 IRF3 luciferase reporter, at 10 µM, stronger effect = higher value

Voltage-gated potassium channel subunit beta-2 (Rattus norvegicus), sequence (P62483 whole entry, looked up): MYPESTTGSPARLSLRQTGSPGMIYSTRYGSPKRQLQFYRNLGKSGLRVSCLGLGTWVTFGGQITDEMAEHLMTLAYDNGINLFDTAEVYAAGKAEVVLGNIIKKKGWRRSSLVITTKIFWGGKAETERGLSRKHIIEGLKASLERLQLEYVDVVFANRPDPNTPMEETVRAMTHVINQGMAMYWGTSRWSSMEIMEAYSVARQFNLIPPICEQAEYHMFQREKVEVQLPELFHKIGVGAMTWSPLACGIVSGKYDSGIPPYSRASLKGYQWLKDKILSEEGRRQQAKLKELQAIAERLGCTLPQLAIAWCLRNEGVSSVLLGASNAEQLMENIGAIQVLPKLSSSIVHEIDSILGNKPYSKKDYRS
Alpha-2C adrenergic receptor (Homo sapiens), sequence (P18825 whole entry, looked up): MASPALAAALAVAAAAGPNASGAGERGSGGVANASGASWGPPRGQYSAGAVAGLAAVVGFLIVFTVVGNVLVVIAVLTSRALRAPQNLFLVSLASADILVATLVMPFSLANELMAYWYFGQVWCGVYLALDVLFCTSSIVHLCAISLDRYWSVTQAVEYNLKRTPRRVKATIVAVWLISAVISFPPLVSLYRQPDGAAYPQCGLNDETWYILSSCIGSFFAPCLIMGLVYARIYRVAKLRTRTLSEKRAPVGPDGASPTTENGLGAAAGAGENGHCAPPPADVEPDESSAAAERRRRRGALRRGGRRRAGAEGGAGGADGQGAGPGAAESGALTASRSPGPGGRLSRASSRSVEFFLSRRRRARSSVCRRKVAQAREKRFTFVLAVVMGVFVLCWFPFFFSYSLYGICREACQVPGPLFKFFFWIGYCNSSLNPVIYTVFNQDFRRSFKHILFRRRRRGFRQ

Row | Structure (SMILES) | cell count [1] | inhibition [1] | inhibition of aggregation [2] | nuclei count [2] [%] | inhibition [3] | nuclei count [3] [%] | fluorescence slope [4] | NADPH fluorescence slope [5] | slope [6] | inhibition [7] | inhibition [8]
1 | CCOc1cc(C(=O)Nc2ccon2)cc(OCC)c1OCC | 795 | 0.3% (inactive) | -40.4% (inactive) | 104 | -35.9% (inactive) | 108 | -0.387 (inactive) | 1.3e-05 (inactive) | 0.00341 (inactive) | 17.9% (inactive) | 15.6% (inactive)
2 | Cn1cnc2cc(NC(=O)c3ccc(Cl)cc3)ccc21 | 829 | 6.9% (inactive) | 22.8% (inactive) | 74.5 | 3.1% (inactive) | 106 | -0.387 (inactive) | 2.4e-05 (inactive) | 0.00603 (inactive) | -39.3% (inactive) | -143% (inactive)
3 | COc1ccc(CCNC(=O)C2=COCCO2)cc1 | 596 | 4.2% (inactive) | 51.2% (active) | 90.3 | 53.6% (active) | 99.1 | -0.545 (inactive) | -2.9e-05 (inactive) | 0.00546 (inactive) | -14.5% (inactive) | -26.2% (inactive)
4 | CCOC(=O)COc1ccc(C2NC(C(=O)O)CS2)cc1 (configuration not stated) | 367 | -9.6% (inactive) | 9.8% (inactive) | 55.1 | -4.8% (inactive) | 97.6 | -0.381 (inactive) | -1.3e-05 (inactive) | 0.00376 (inactive) | 12.5% (inactive) | 13% (inactive)
5 | CN(C(=O)c1ccco1)c1nnc(C23CC4CC(CC(C4)C2)C3)s1 | 681 | -10% (inactive) | -1.7% (inactive) | 110 | -1.5% (inactive) | 126 | -0.408 (inactive) | -1.5e-05 (inactive) | 0.00459 (inactive) | -30.3% (inactive) | -32.2% (inactive)
6 | COCCSc1nnc(NC(=O)Cc2ccccc2OC)s1 | 660 | -15.1% (inactive) | 5.4% (inactive) | 94.2 | -30.7% (inactive) | 103 | -0.411 (inactive) | -5.1e-05 (inactive) | 0.00483 (inactive) | 16.6% (inactive) | 25.8% (inactive)
7 | O=C(CN1C(=O)c2ccccc2C1=O)Nc1ccccc1C(=O)N1CCCC1 | 407 | 4% (inactive) | -27.4% (inactive) | 112 | -13.3% (inactive) | 97.4 | -0.594 (inactive) | -2.3e-05 (inactive) | 0.00562 (inactive) | 4.76% (inactive) | 11.3% (inactive)
8 | Cc1ccc(Cc2c(C)nc3c(C(=O)O)cnn3c2C)cc1 | 327 | 7.7% (inactive) | 1.1% (inactive) | 108 | -4.3% (inactive) | 105 | -0.376 (inactive) | -1.4e-05 (inactive) | 0.0026 (inactive) | 3.97% (inactive) | 19.3% (inactive)
9 | Cc1cc(C)cc(N(CC(=O)NC2CCC(C)CC2)S(=O)(=O)c2c(C)noc2C)c1 (configuration not stated) | 753 | -6.3% (inactive) | 12.1% (inactive) | 114 | -27.2% (inactive) | 115 | -0.622 (inactive) | -3e-05 (inactive) | 0.00687 (inactive) | 7.51% (inactive) | 32.5% (inactive)
10 | NC(=O)CN1C(=O)C(O)(CC(=O)c2ccccc2O)c2ccccc21 (configuration not stated) | 641 | -0.3% (inactive) | -4.7% (inactive) | 122 | -65.3% (inactive) | 133 | -0.395 (inactive) | -4.6e-05 (inactive) | 0.00547 (inactive) | 12.7% (inactive) | 38.5% (inactive)
11 | COc1cc2c(=O)n(Cc3ccccc3)c(=O)n(CC(=O)NCc3ccco3)c2cc1OC | 358 | 3.5% (inactive) | -3.1% (inactive) | 107 | -319% (inactive) | 109 | -0.37 (inactive) | 9e-06 (inactive) | 0.0075 (inactive) | 23.8% (inactive) | 21.5% (inactive)
12 | CSCCC(N=CC1=C(O)CC(C)(C)CC1=O)C(=O)O (configuration not stated) | 405 | 1.8% (inactive) | -10.8% (inactive) | 104 | -0.2% (inactive) | 118 | -0.363 (inactive) | -4.2e-05 (inactive) | 0.00607 (inactive) | 15.3% (inactive) | 22.3% (inactive)
